Screen size: about 65,000 compounds; about 2,100 (3.2%) showed an effect of 50% or more. The median lay at about -52%. This excerpt belongs to a sample that is enriched for strong results.

This experiment has as its system Plasmodium falciparum. Briefly: Screen against P. falciparum Asexual Blood Stage (ABS), at 5uM. The experiment is classed as functional, Dd2. As to conditions: tested at 5 uM.
In the case of `Cc1csc2c(N3CCC(NCCCc4cnn(C)c4)CC3)ncnc12`, the INHIBITION is reported as -10.6%.

Turning to `c1cnc(-c2nc(CN3CCCC(N4CCCC4)C3)cs2)nc1` (configuration not stated), the INHIBITION turned out to be 51.7%.

On to `COc1ccc(S(=O)(=O)NC(=O)COc2ccc3c(c2)CCC3)cc1`, for which the INHIBITION is listed as -119%.

In the case of `COCc1ncn2c1CN(C(=O)Nc1cccc(OC)c1)CC2`, the INHIBITION is -101%.

With `COC[C@@H]1CC[C@H]2[C@H](CCN2S(=O)(=O)c2ccc(C)cc2)O1`, the INHIBITION is reported as -3.1%.

As for `O=C(NC1CC1)[C@@H]1CCO[C@@H]2CCN(Cc3ccsc3)C[C@H]21`, the INHIBITION is recorded as -48.8%.

With `Cn1cc(N2C[C@@H]3CN(CC4CCOCC4)C[C@@H]3C2=O)cn1`, the INHIBITION is -67.1%.

For the molecule `CCCc1cc(N2CCC(NCC3(O)CCN(C)CC3)CC2)nc(C)n1`, the INHIBITION is on record as 51.2%.

As for `Cc1nn(C)c(N2CCOCC2)c1CNC1CCc2ccccc21` (configuration not stated), the INHIBITION is 45.3%.

As to `CN1[C@@H](C(=O)NCC2CC2)C[C@H]2CN(Cc3cccc(C#N)c3)C[C@H]21`, the INHIBITION stood at 27.2%.

`Cc1ccc2c(c1)CN(C(=O)c1cccnc1)C(CN(C)C)CO2` (configuration not stated): the INHIBITION is listed as 29.2%.

For the molecule `O=C(NCCN1CCOCC1)c1ccnn1-c1ccc2ccccn12`, the INHIBITION is -33.3%.

For the molecule `CNC(=O)c1cc(NC(=O)NCC2CCS(=O)(=O)C2)ccc1OC` (configuration not stated), the INHIBITION amounted to -116%.

With `COc1ccc(CN2CCC3(CCN(c4cccnc4)C3=O)C2)cc1` (configuration not stated), the INHIBITION amounted to -23.2%.

For the molecule `COCC1Cn2nnc(-c3cnn(C)c3)c2CN1Cc1cccs1` (configuration not stated), the INHIBITION amounted to 59.2%.

As for `CCn1ncc2c1CN(CCc1cccc(Cl)c1)CC2COC` (configuration not stated), the INHIBITION is recorded as -27.5%.

Take `Cc1cc(NC(=O)C(C)N2CCN(c3ccc(C#N)cc3F)CC2)no1` (configuration not stated): the INHIBITION came out at -124%.

For the molecule `Cc1ccc2c(c1)C(NCc1ncnn1C)CC2` (configuration not stated), the INHIBITION was -64.9%.

Regarding `Cc1ccc2nc(CN3CCCCC3CCn3cccn3)cn2c1` (configuration not stated), the INHIBITION came to -63.2%.

Take `Cc1cc2n(n1)CC(CNCc1ccc(-n3cccn3)nc1)CN2` (configuration not stated): the INHIBITION was 15.1%.

`Nc1nccnc1CC1CCCN(Cc2ccnc3ccccc23)C1` (configuration not stated): the INHIBITION is reported as -53.7%.

As to `CN(C)c1ccccc1CN1CCCC(N2CCCC2=O)C1` (configuration not stated), the INHIBITION is listed as -44.5%.

Take `Cc1cnn(CCNCc2csc(-c3cccs3)n2)c1`: the INHIBITION is given as -51.7%.

As to `c1cc(CN2C[C@@H]3OCCN(CC4CC4)[C@@H]3C2)n[nH]1`, the INHIBITION is 7.58%.

For `Cc1cc(C(=O)NCc2ccnc(N3CCN(C)CC3)c2)c(C)s1`, the INHIBITION is given as 32.2%.

Turning to `COc1cccc(CN2CCN(c3ccc4nncn4n3)C(C)C2)c1` (configuration not stated), the INHIBITION came to -39.5%.

Consider `Cc1ccc(CN2CCOC3(COCCN(CCN(C)C)C3)C2)o1` (configuration not stated), for which the INHIBITION is -69.1%.

On to `COc1ccc(CNCC2CNc3cc(C)nn3C2)cn1` (configuration not stated), for which the INHIBITION was determined as -171%.

In the case of `c1ccc(Cn2cccn2)c(CN2CCCCC2CCn2ccnc2)c1` (configuration not stated), the INHIBITION came to 64.4%.

For `Cn1nccc1C(=O)N1CC[C@]2(C[C@H](OCc3ccccn3)CO2)C1`, the INHIBITION is given as -58%.

On to `O=C(c1cc(-n2cccn2)ccc1Cl)N1CCCC(N2CCCC2)C1` (configuration not stated), for which the INHIBITION was found to be 65.8%.

In the case of `CC1CCCCN1CCNC(=O)c1ccn(-c2cccc(F)c2)n1` (configuration not stated), the INHIBITION is listed as 64.3%.

For `CCOc1ccc(OCCN2CCC(N3CCNC3=O)CC2)cc1`, the INHIBITION is on record as -43.4%.

With `Cc1nn(C)c(N2CCOCC2)c1CNCc1cscn1`, the INHIBITION is reported as 56.6%.

Turning to `CN(C)CC1CSCCCN1S(=O)(=O)Cc1cccc(F)c1` (configuration not stated), the INHIBITION worked out at 58.6%.

Consider `O=C(c1ccc(-n2cccn2)c(F)c1)N1CCCN2CCCC2C1` (configuration not stated), for which the INHIBITION is -23.2%.

With `CCn1cnnc1CNC(=O)NC(C)c1ccccn1` (configuration not stated), the INHIBITION is reported as -68.5%.

Take `CC(=O)NCCNC(=O)c1cc(COc2ccccc2)[nH]n1`: the INHIBITION is given as -173%.

Regarding `Cc1ncc2c(n1)CN(CC(=O)Nc1ccc(Cl)cn1)CC2`, the INHIBITION is on record as 6.47%.

Consider `O=C1NCCCC12CCN(Cc1ccc(-c3ccccc3)s1)C2` (configuration not stated), for which the INHIBITION is -138%.

For the molecule `O=C(Nc1cccc(Cl)c1)c1nn(C2CCS(=O)(=O)C2)c2c1CCCC2` (configuration not stated), the INHIBITION is reported as 25.4%.

With `O=c1oc2ccccc2n1CCCN1CCCC1c1ccc(O)cc1` (configuration not stated), the INHIBITION is given as 54.1%.

As for `CCc1c(C)sc2ncnc(N3CC[C@@H](N4CCOCC4)[C@H](O)C3)c12`, the INHIBITION stood at -2.01%.

Turning to `c1nc(N2CCOCC2)ncc1-c1cncn1CCCN1CCCCC1`, the INHIBITION was -102%.

As for `Cc1cc(C)c(CNC(=O)NCC2CCCO2)c(=O)[nH]1` (configuration not stated), the INHIBITION was -64.8%.

Regarding `Cc1cccc(CN2CCCC2c2cncc(Nc3nncs3)n2)c1` (configuration not stated), the INHIBITION is on record as 52.5%.

For `CN(C)S(=O)(=O)N1CC[C@]2(O)CCN(Cc3cccc(C#N)c3)C[C@@H]2C1`, the INHIBITION was -58.1%.

`CCc1noc(CN(CC)C(=O)C2CC(=O)N(Cc3ccncc3)C2)n1` (configuration not stated): the INHIBITION was -125%.

Consider `CCc1noc(C2CCCCN2C(=O)c2ccccc2)n1` (configuration not stated), for which the INHIBITION is given as -89.7%.

Regarding `COc1cccc(-c2cc(NCC(=O)O)nc3[nH]ccc23)n1`, the INHIBITION is given as -47%.

Turning to `Cc1nn(C)c(N2CCOCC2)c1CNCc1ccc(Cl)s1`, the INHIBITION stood at 53%.

For `CCc1nc(C)cn1C(=O)Nc1ccc(F)cc1`, the INHIBITION is on record as -11.7%.
